Assay outcomes from PubChem.
Hits are enriched below; roughly 3.8% of the tested compounds scored in any of these assays.
TGFb SMAD3 inh = qHTS for Inhibitors of TGF-b | 1.2% of 410,000 active | Potency, µM (top dose mostly 46.1 µM), for inactives: at the top dose activity, negative = inhibition, actives largely listed as inhibitors | HepG2 CAGA-GFP TGF-b/SMAD3 reporter, GFP fluorescence, 18 h; TGF-beta stimulated, 500 pg/mL final; note: % is set by controls: 0 for no effect and ±100 for the full control effect; nearly all actives have a fitted effect of over 65% in size
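Smad-responsive CAGA-GFP expression was quantified in HEPG2 cells exposed to compounds and 500 pg/mL final TGF-beta for 18 h at 37 degrees C; unstimulated wells defined full inhibition.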
ATXN2 expr inh = Primary qHTS for Inhibitors of ATXN expression | HEK-293 ATXN2-luciferase reporter, luminescence, 24 h | Potency, µM (highest dose often 57 µM), without a hit: top-dose activity change, negative = inhibition, hits mostly inhibitors | 0.72% of 360,000 active | AID 1745845, 2022; note: % is set by controls: 0 for no effect and ±100 for the full control effect; nearly all actives have a fitted effect of over 55% in size
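qHTS (up to 57 uM final) was run with 24 h compound exposure of reporter cells at 37 °C. Each well was multiplexed: SteadyGlo luminescence measured ATXN2-luciferase expression after a fluorogenic Gly-Phe-AFC viability readout (25 uM final).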
HT1080 IDH1KD tx = qHTS for induction of synthetic lethality in tumor cells producing 2HG: qHTS for the HT-1080-IDH1KD cell line; HT-1080 IDH1 knockdown viability, ATP luminescence, 48 h; Potency, µM (highest dose often 46.1 µM), without a hit: at the highest dose activity, negative = toxicity, hits mostly cytotoxic; 2% of 360,000 active; AID 686971, 2013;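 note: 0% = DMSO wells and -100% = cell-free medium wells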
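Knockdown cells (IDH1KD HT-1080) received compounds 2 h after plating at 750 cells/well and were kept 48 h at 37 °C in 5% FBS RPMI. A CellTiter-Glo luminescence read gave % activity for curve fitting.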
S2 tox = Viability Counterscreen for Primary qHTS for Inhibitors of ATXN expression; S2 cells (HEK-293 line with an ATXN2-luciferase reporter) viability, CellTiter-Fluor protease fluorescence, 24 h; Potency, µM (series often up to 56.7 µM), hits mostly cytotoxic; 0.49% of 400,000 active; AID 651635, 2014; note: nearly all actives have a fitted effect of over 40% in size
HT1080-NT tox = qHTS for induction of synthetic lethality in tumor cells producing 2HG: qHTS for the HT-1080-NT fibrosarcoma cell line; HT-1080-NT fibrosarcoma viability, CellTiter-Glo ATP luminescence, 48 h; Potency, µM (titrated, usually from 46.1 µM), without a hit: at the highest dose activity, negative = less viability, hits mostly cytotoxic; 1.6% of 360,000 active; AID 686970, 2013;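 note: NT is the 2HG producing partner of a matched IDH1 knockdown line; 0% = DMSO-treated cells and -100% = media-only wells without cells; nearly all actives have a fitted effect of over 55% in size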
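Toxicity toward the 2HG-producing NT line was scored as %Activity, normalised to DMSO and no-cell wells, from CellTiter-Glo luminescence after 48 hours' treatment.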
HepG2 tox-1 = qHTS for Inhibitors of TGF-b: Cytotox Counterscreen | HepG2 CAGA-GFP viability, ATP luminescence, 18 h | Potency, µM (top dose mostly 46.1 µM), inactives show at the highest dose activity change, negative = cytotoxicity, hits mostly cytotoxic | 0.76% of 410,000 active | AID 588856, 2011
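HepG2 CAGA-GFP cells (1000/well, DMEM with 1% FBS) received compound, then TGF-beta at 500 pg/mL final, and were incubated 18 hours at 37 degrees C. Viability was read by CellTiter-Glo luminescence. Media-only wells were set as complete cell-killing and DMSO as no toxicity.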
TGFb CAGA inh = qHTS for Inhibitors of TGF-b: Confirmation of Cherry Picks | HepG2 CAGA-GFP TGF-b reporter, GFP fluorescence, 18 h; cells stimulated with TGF-beta, 500 pg/mL | 63% of 1,600 active | Potency, µM (top dose mostly 46.1 µM), inactives show at the highest dose activity, negative = inhibition, most hits filed as inhibitors | shares compounds with TGFb SMAD3 inh; note: % is set by controls: 0 for no effect and ±100 for the full control effect; nearly all actives have a fitted effect of over 65% in size
HepG2 tox-2 = qHTS for Inhibitors of TGF-b: Cytotox Counterscreen for Cherry Picks | shares compounds with TGFb SMAD3 inh | HepG2 CAGA-GFP viability, ATP luminescence, 18 h; cells stimulated with TGF-beta, 500 pg/mL | Potency, µM (highest dose often 46.1 µM), for the others: at the top dose activity, negative = cytotoxicity, usual class: inhibitors | 27% of 1,600 active | AID 720535, 2013; note: % is set by controls: 0 for no effect and ±100 for the full control effect; nearly all actives have a fitted effect of over 70% in size
TGFb CCL64 inh = qHTS for Inhibitors of TGF-b: CCL64 Cells Orthogonal Assay for Cherry Picks. shares compounds with TGFb SMAD3 inh. CCL64 CAGA-GFP reporter, TGF-b stimulated, GFP fluorescence, 18 h. Potency, µM (series often up to 46.1 µM), without a hit: at the highest dose activity, negative = inhibition, hits mostly inhibitors. 41% of 1,600 active. AID 720536, 2013; note: nearly all actives have a fitted effect of over 65% in size
TGFb COP inh = qHTS for Inhibitors of TGF-b: Hit Validation in HepG2 Cells using COP promoter. shares compounds with TGFb SMAD3 inh. HepG2 COP-GFP TGF-b reporter, GFP fluorescence, 18 h; cells stimulated by added recombinant TGF-beta. Potency, µM (doses to about 46.1 µM), for inactives: top-dose activity, negative = inhibition, usual class: inhibitors. 3% of 1,600 active. AID 720537, 2013; note: nearly all actives have a fitted effect of over 70% in size
* marks the source's active call; other numbers are inactive results; i = inactive; ? = inconclusive; nt = no result shown; ! = not active in a repeat; [ ] = dose if it differs, or a comment. Calls come from the whole dose curve; as a rule, active = well fitted curve in the direction sought with a large enough effect; inconclusive = small, poorly fitted or top-dose-only effect, or another doubt; inactive = no such curve, though single readings can be large; an effect the other way counts as inactive or inconclusive. Potency is the fitted concentration of half-maximal effect.

SMILES | TGFb SMAD3 inh | ATXN2 expr inh | HT1080 IDH1KD tx | S2 tox | HT1080-NT tox | HepG2 tox-1 | TGFb CAGA inh | HepG2 tox-2 | TGFb CCL64 inh | TGFb COP inh
Clc1ccc2nc(-c3ccco3)c(Cc3ccccc3)n2c1 | 11.2µM* | -28.2% | ? | ? | ? | -18.5% | 14.6µM* | ? | ? | 19.5%
C[C@@H]1CN([C@@H](C)CO)S(=O)(=O)c2ccc(Br)cc2O[C@H]1CN(C)C(=O)Nc1ccc(C(F)(F)F)cc1 | ? | ? | ? | nt | ? | 15.9% | nt | nt | nt | nt
COc1ccc(N2CCCC2)c(NC(=O)c2ccc([N+](=O)[O-])o2)c1 | 5.62µM* | -38.7% | -11.8% | ? | -17.3% | -41.0% | ? | ? | ? | 8.9%
COc1cc(C2C3=C(COC3=O)Oc3cc4c(cc32)OCO4)ccc1O (configuration not stated) | 12.6µM* | -9.0% | ? | ? | ? | -3.7% | -29.7% | 7.8% | ? | -17.4%
Cc1ccc(NC(=O)c2sc(Cl)nc2C)c(C)c1 | 2.8% | -0.8% | 14.5% | i | 13.9% | 44.3% | nt | nt | nt | nt
CC(=O)Nc1ccc(-c2ccnc3c2CC(C(=O)Nc2ccc(Cl)c(C(F)(F)F)c2)O3)cc1 (configuration not stated) | 14.1µM* | ? | ? | ? | ? | -20.1% | 8.2µM* | ? | 23.1µM* | 59.0%
COc1ccc(NC(=O)N(C)[C@H]2C[C@H]3c4[nH]c5ccccc5c4CCN3C(=O)[C@H]2[C@H](C)O)cc1 | -11.5% | 44.4% | -4.2% | i | -3.7% | -19.0% | nt | nt | nt | nt
CCNc1nc(NCC)nc(-n2cc(C(=O)c3cc(Cl)ccc3O)cn2)n1 | 24.7% | nt | nt | nt | nt | 9.8% | nt | nt | nt | nt
CCc1ccc(NC(=O)CCCn2nc(C)c3c(C)n(-c4ccccc4)nc3c2=O)cc1 | ? | nt | nt | nt | nt | -5.7% | nt | nt | nt | nt
O=[N+]([O-])c1c(Nc2cccc(O)c2)cc(Cl)c2nonc12 | 3.55µM* | ? | 8.2µM* | 10µM* | 5.17µM* | 3.55µM* | 2.91µM* | 3.26µM* | 2.91µM* | 4.61µM*
N#C/C(=N\Nc1ccc(Cl)cc1)C(=O)c1ccsc1 | ? | ? | ? | ? | ? | -27.5% | 8.2µM* | 7.31µM* | 20.6µM* | 15.0%
CC1(C(=O)NCc2ccccc2)Cc2c(-c3cccc(C(N)=O)c3)ccnc2O1 (configuration not stated) | 23.4% | 3.9% | ? | ? | ? | 0.0% | nt | nt | nt | nt
COc1cc(C(=O)c2cocc2C(=O)c2ccc3c(c2)OCO3)cc(OC)c1OC | ? | 6.0% | 1.64µM* | i | 1.3µM* | 4.3% | -10.4% | 1.2% | -15.1% | -13.8%
O=C(Nc1cccc2ccccc12)c1ccc([N+](=O)[O-])s1 | 8.91µM* | nt | ? | i | ? | 11.2µM* | 16.4µM* | 25.9µM* | ? | 50.2%
COc1ccc(CCNC(=O)c2cnn(-c3nccc(-c4ccco4)n3)c2C)cc1 | nt | nt | nt | i | nt | nt | nt | nt | nt | nt
CC(C)C(=O)NC(c1cccc([N+](=O)[O-])c1)c1ccc2cccnc2c1O (configuration not stated) | 3.55µM* | 2.67µM* | ? | ? | -25.6% | 6.0% | ? | ? | 7.31µM* | 18.9%
Cc1ccc(C2(c3ccccc3)NC(=O)N(CC(=O)NCc3ccccc3)C2=O)cc1C (configuration not stated) | 11.2µM* | -22.3% | -16.5% | ? | -20.1% | -28.2% | 7.31µM* | ? | ? | 41.5%
COC(=O)c1c(C)sc(-c2c(-c3ccc(OC)c(F)c3)[nH]c3c2c(=O)n(C)c(=O)n3C)c1O | 14.0% | 5.0% | nt | ? | nt | 6.0% | nt | nt | nt | nt
Fc1cccc(Cc2c(-c3ccco3)nc3c4ccccc4ccn23)c1 | 10µM* | 138.0% | ? | i | ? | 11.2µM* | 18.4µM* | ? | 16.4µM* | 2.7%
CCCC(=O)NC(c1ccc(Cl)cc1)c1ccc2cccnc2c1O (configuration not stated) | ? | 7.08µM* | ? | ? | ? | -20.2% | ? | ? | 5.17µM* | 27.9%
Cc1ccc2nc(/C=C/c3ccc(N(C)C)cc3)ccc2c1 | 13.9% | nt | nt | nt | nt | -24.4% | nt | nt | nt | nt
CCN(CC)c1ccc(/C=N/Nc2ccc(C)cc2)c(O)c1 | -10.2% | -16.3% | -6.1% | i | -7.0% | -5.7% | nt | nt | nt | nt
Cc1ccc(NC(=S)NCCc2c[nH]c3ccccc23)c(C)c1 | 10µM* | nt | 6.2% | nt | -0.4% | -46.2% | -20.9% | -23.0% | ? | 20.3%
Cc1ccc(S(=O)(=O)Nc2cc(Br)cc3cccnc23)cc1 | ? | nt | nt | nt | nt | -26.4% | nt | nt | nt | nt
CNc1c2cccc(C)c2nc2c(C(=O)NCCN(C)C)cccc12 | 1.12µM* | ? | 7.31µM* | nt | ? | -7.2% | 0.581µM* | 0.517µM* | 1.3µM* | 69.4%
